Reference: PubChem BioAssay AID602163 (The Scripps Research Institute Molecular Screening Center, 2012)
About 1,100 (0.31%) of roughly 360,000 compounds were called active. This is one part of a sample in which actives are shown more often than they occur. A number with no mark means an inactive call. Cut-off read from the data, not from the text of the source: active = activation above about 7.5%; inactive = the rest.

Each compound was assayed on Methionine sulfoxide reductase A (Bos taurus) (assay: activation of methionine sulfoxide reductase A – biochemical, absorbance, bovine, HTS, primary screen (AID 602163;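 note: 0% = vehicle and 100% = reference activator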)). Settings: purified bovine MsrA, absorbance read-out; at 10.6 µM; active compounds read high.
Work on CSc1ccc(CN(C)CC(=O)NCc2ccc(F)cc2)cc1 yielded an activation of -2.54%.
For CC(C)NC(=S)NN=C1CCCCCCCCCCC1, the activation was -2.24%.
For COCc1cccc(-c2csc(C(O)c3ccc(F)cc3)n2)c1 (stereo not given), the activation was -2.06%.
For Cc1ccc(S(=O)(=O)n2nc(OC(=O)C(C)(C)C)cc2N)cc1, the activation was 19.7% (active).
In the case of O=C(O)/C=C/c1cn(Cc2ccccc2)nc1-c1cccs1, the activation is reported as 9.05% (active).
With CCN(CC)C(=O)Cn1cc(S(=O)(=O)CC(=O)NCc2ccc3c(c2)OCO3)c2ccccc21 the activation was -1.14%.
O=C(Nc1ccc2c(c1)OCCO2)C(c1ccc(F)cc1)N1CCCCC1 (stereo not given) was tested, and the activation was -9.07%.
In the case of Cc1[nH]c(C)c(S(=O)(=O)N2CCN(c3cccc(C(F)(F)F)c3)CC2)c1C(=O)N1CCCC1, the activation is reported as -2.75%.
With CCOCCCNCc1ccc(OCc2ccc(F)cc2)c(OC)c1 the activation was -0.52%.
Work on O=C(Nc1c(Br)cc2c(c1Br)Cc1cc([N+](=O)[O-])ccc1-2)C(Cl)Cl yielded an activation of -0.8%.
Compound COc1ccc(C(=O)NCC2CCCO2)cc1S(=O)(=O)NCc1ccc(Cl)cc1 (stereo not given) has an activation of -6%.
For CC1(C)S[C@@H]2[C@H](NC(=O)COc3ccccc3)C(=O)N2C1C(=O)OCc1ccccc1 (stereo not given in full), the activation was 8.55% (active).
With COc1ccc(Cl)cc1NS(=O)(=O)c1cccc(C(=O)NCC2CCCO2)c1 (stereo not given) the activation was 8.29% (active).
Work on Oc1cc(O)c2c(c1)OC(c1ccc(O)c(O)c1)C(O)C2 (stereo not given) yielded an activation of -3.17%.
CCC(C)N1C(=O)S/C(=C/c2ccc(Sc3nc4ccccc4[nH]3)o2)C1=O (stereo not given) was tested, and the activation was -7.08%.
Work on COC(=O)C1(O)CC(C(C)C)=NN1C(=O)c1ccc(Cl)cc1 (stereo not given) yielded an activation of -2.59%.
With O=C(COC(=O)CSc1nnc(-c2ccc(Cl)cc2)o1)Nc1cc(Cl)cc(Cl)c1 the activation was -3.64%.
For Cn1nnnc1SCC(=O)N1CCN(Cc2ccccc2)CC1, the activation was 10.8% (active).
Work on CCOC(=O)Cc1csc(NC(=O)CSc2nnc(-c3cccnc3)n2Cc2ccco2)n1 yielded an activation of -2.57%.
Fc1ccccc1COc1ccccc1CNCc1ccncc1 was tested, and the activation was -0.5%.
With COc1ccc(S(=O)(=O)N(C)C)cc1NC(=O)COC(=O)c1n[nH]c2ccccc12 the activation was -0.9%.
CN1CCN(c2ccc(CNS(=O)(=O)c3cccc(F)c3)cc2)CC1 gave an activation of -2.8%.
For FC(F)(F)C1CCCN(c2nsc3ccccc23)C1 (stereo not given), the activation was 13% (active).
With O=C(CN1CCN(c2ccc(O)cc2)CC1)Nc1ccc(-c2ccccc2)cc1 the activation was -3.19%.
Compound O=C(NC1CCCC1)C1c2ccccc2OCC(=O)N1Cc1ccccc1 (stereo not given) has an activation of -2.39%.
CN1CCN(c2ccc3c(c2)OC[C@H](Cc2ccccc2)NS3(=O)=O)CC1 was tested, and the activation was -2%.
O=C(O)CC(CC(=O)N1CCOCC1)c1ccccc1 (stereo not given) showed an activation of -2.3%.
NC(=O)COc1ccc(/C=N/NC(=O)C2CCCN2S(=O)(=O)c2ccc(Cl)cc2)cc1 (stereo not given) was tested, and the activation was 8.7% (active).
In the case of O=C1CCC(C(=O)N2CCC(O)(c3ccccc3)CC2)CN1CCc1ccccc1 (stereo not given), the activation is reported as -3.3%.
COc1ccc(C(CNC(=O)c2cccnc2SC)N2CCOCC2)cc1 (stereo not given) gave an activation of -1.39%.
Cn1c(=O)c2[nH]c(NCC3CCCO3)nc2n(-c2ccccc2)c1=O (stereo not given) showed an activation of -0.78%.
NC(N)=Nc1nc2ccc(Br)cc2c(=O)[nH]1 gave an activation of -1.23%.
With CCOc1ccc2nc(N3CCCN(C(=O)Nc4ccccc4C)CC3)c(C#N)cc2c1 the activation was -1.05%.
In the case of C=C(C)C1CC=C(C)/C(=N\NC(=O)CNc2ccccc2OC)C1 (stereo not given), the activation is reported as -4.34%.
In the case of C=CCn1c(SCC(=O)c2c(N)n(C)c(=O)n(C)c2=O)nc2sc(CC)cc2c1=O, the activation is reported as 8.63% (active).
Work on COc1ccc(NC(=O)CN(C)C(=O)/C=C/c2cn(Cc3ccccc3)nc2-c2cccnc2)cc1 yielded an activation of -3.42%.
COc1ccccc1C(=O)Nc1ccc(OCC(=O)N2CCCCC2)cc1 gave an activation of -2.88%.
For C/C=C/C(=O)OCC(=O)Nc1ccc(F)cc1Cl, the activation was -7.53%.
Compound O=C(CSc1ccccc1)Nc1cccc(S(=O)(=O)N2CCCCC2)c1 has an activation of -2.42%.
Compound CCS(=O)(=O)c1ccc2c(c1)N(S(=O)(=O)c1ccccc1)CC(C(=O)O)O2 (stereo not given) has an activation of -3.49%.
For CCc1ccc(NC(=O)CSc2nnc(-c3cnccn3)n2Cc2ccco2)cc1, the activation was 10.3% (active).
Cc1nccn1CCCNC(=O)CC1C(=O)NCCN1Cc1ccc(Cl)c(F)c1 (stereo not given) was tested, and the activation was -5.91%.
With COc1cccc(CNn2cn[nH]c2=S)c1OCc1ccccc1 the activation was -8.32%.
COc1cc(F)c(C2=CC(=O)CC(C)(C)C2)cc1F gave an activation of -3.81%.
S=c1[nH]nc(Nc2ccccc2)s1 gave an activation of 3.66%.
Work on COC(C/C=C/C(=O)[C@@H](C)OCc1ccccc1)OC yielded an activation of 5.11%.
O=C(O)C#Cc1cccc2ccccc12 gave an activation of -6.37%.
CC(C)(C)N1C(=O)c2c(C(=O)OCc3ccccc3)[nH]c(-c3ccccc3)c2C1=O was tested, and the activation was -2.85%.
O=c1oc2ccc(C#CC3(O)CCCCC3)cc2cc1-n1cc(-c2ccsc2)nn1 gave an activation of -0.09%.
c1ccc(CNCc2ccc(CNCc3ccccc3)cc2)cc1 showed an activation of -4.45%.
COc1ccc(Cl)cc1NS(=O)(=O)c1cccc(C(=O)NC2CCC(O)CC2)c1 (stereo not given) gave an activation of -0.8%.
In the case of COC(=O)C1[C@H]2SC(C)(C)C(C(=O)OC)N2C(=O)N1Cc1nc2ccccc2s1 (stereo not given in full), the activation is reported as -2.77%.
C=CCn1c(SCC(=O)/C(C#N)=C(\C)N)nc2sc(C)c(C)c2c1=O showed an activation of -12.1%.
Brc1ccc(-c2n(-c3ccccn3)c3ccccc3[n+]2-c2ccccn2)cc1 gave an activation of -3.31%.
Compound Nc1cc(OC(=O)c2ccccc2Br)nn1S(=O)(=O)c1ccccc1 has an activation of -3.8%.
For COc1ccc2cc(C(=O)C3CCCN(C(=O)c4sc(C)nc4C)C3)ccc2c1 (stereo not given), the activation was -0.96%.
O=C(CCN1CCN(c2ccccc2)CC1)NNC(=S)Nc1ccccc1 was tested, and the activation was 12.7% (active).
CCN(/N=C/c1ccc(N(C)C)cc1)c1nc2ccccc2[nH]1 gave an activation of -3.63%.
For O=c1[nH]snc1-c1c(Cl)cccc1Cl, the activation was -0.32%.
CCn1c(SCC(=O)Nc2cc(C)ccc2C)nnc1-c1cnccn1 gave an activation of -14%.
With CCCCNC(=O)OC(C)CNC(=O)OC (stereo not given) the activation was 8.8% (active).
Work on COc1ccc(N2CCN(S(=O)(=O)c3cc4c5c(c3)C(C)C(=O)N5CCC4)CC2)cc1 (stereo not given) yielded an activation of 0.45%.
COc1cccc(CNCCc2c[nH]c3ccccc23)c1OCc1ccccc1F was tested, and the activation was 7.97% (active).
Work on O=C(CC1(O)C(=O)N(CN2CCOCC2)c2ccccc21)c1ccccc1 (stereo not given) yielded an activation of -7.26%.
COc1ccc(C(CNC(=O)c2cc3c(s2)CCCC3)N2CCOCC2)cc1 (stereo not given) was tested, and the activation was 9.37% (active).
CSC1=NC2(C)CCCCC2C12C=CC(=O)C=C2 (stereo not given) gave an activation of -3.42%.
C=CCN1C(=O)C2(OCCCO2)c2cccc(Cl)c21 was tested, and the activation was -1.83%.
With Cc1ccccc1NC(=O)c1nn(-c2ccc(F)c(F)c2)ccc1=O the activation was 0.66%.
Work on O=C(Nc1ccccc1)c1nnsc1S(=O)(=O)c1ccc(Cl)cc1 yielded an activation of -11.8%.
Compound O=c1onc(-c2cccs2)n1Cc1ccccc1 has an activation of -2.25%.
In the case of C/C(Cc1ccccc1)=N\NC(=O)CNC(=O)c1ccc2c(c1)OCCO2, the activation is reported as -1.01%.
Work on CCOC(=O)C(C)n1cnc2c(nnn2-c2cccc(OC)c2)c1=O (stereo not given) yielded an activation of -0.63%.
For CSCCC1NC(=O)N(CC(=O)Nc2cccc(S(=O)(=O)N3CCCCCC3)c2)C1=O (stereo not given), the activation was 15.5% (active).
In the case of O=C(NC1CCN(C(=S)Nc2ccc(Cl)cc2)CC1)C1CCCCC1, the activation is reported as -9.13%.
With O=C(OCC(=O)N1CCc2ccccc21)C1CCCN1S(=O)(=O)c1ccc(Cl)cc1 (stereo not given) the activation was -1.01%.
